In PubChem BioAssay (Tox21):
Results filed as inconclusive are left out. Unmarked numbers belong to inactive results. The source made the active and inactive calls. Calls come from the whole dose curve.

Experiment: p53 small molecule agonists, cell-based qHTS assay with human liver microsomes (AID 1963577);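 note: p53 response element beta-lactamase reporter cells with liver microsomes plus NADPH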
Details: HCT-116 p53RE-bla with human liver microsomes, ratio, 16 h; series mostly up to 66 µM; activation: at the top concentration
From the text: National Center for Advancing Translational Sciences [NCATS]
Division of Preclinical Innovation [DPI]
U.S. Environmental Protection Agency [EPA]
National Institutes of Environmental Health Sciences [NIEHS]
National Toxicology Program [NTP]
U.S. Food and Drug Administration [FDA]
p53, a tumor suppressor protein, is activated following cellular insult, including DNA damage and other cellular stresses. The activation of p53 regulates cell fate by inducing DNA repair, cell cycle arrest, apoptosis, or cellular senescence. The activation of p53, therefore, is a good indicator of DNA damage and other cellular stresses. […] The activation of the reporter gene under culture conditions can be detected by fluorescence intensity.
Tox21 Assay Protocol Summary:
The p53RE-bla cells were dispensed at 4,000cells/3ul/well in 1536-well black-clear bottom plates. After the assay plates were incubated at 37 C, 5% CO2 incubator for 5 hours, 23 nL of compounds dissolved in DMSO, positive controls or DMSO only was transferred to the assay plate. Following compound addition, 3 uL of human liver microsomes (XenoTech, Kansas City, KS) at final concentration of 0.5 mg/mL and 1uL of Beta-Nicotinamide adenine dinucleotide 2-phosphate (NADPH) at final concentration of 0.5 mg/mL were transferred to the assay plate. The plates were incubated at 37 C for 16 hours. 1 uL of LiveBLAzer detection mixture was added to each well and the plates were incubated at room temperature in the dark for 2 h.
% is set by controls: 0 for no effect and ±100 for the full control effect.

SMILES | Potency | activation
CCOCN(C(=O)CCl)c1c(C)cccc1CC | inactive | –
CC(C)CCON=O | – | -0.226%
CCCCOC(=O)COC(=O)c1ccccc1C(=O)OCCCC | inactive | –
Clc1ccc(COC(Cn2ccnc2)c2ccc(Cl)cc2Cl)cc1 (stereo not given) | inactive | –
CC[C@H](N)c1ccccc1 | – | 0.33%
CCCCCCC#N | – | -1.74%
COCCC#N | – | -0.329%
CCNc1nc(NCC)nc(SC)n1 | – | -15.3%
NC(=O)CCl | – | -9.07%
N#CCCC#N | – | 1.81%
O=C(O)c1ccccn1 | inactive | –
N#CC1(N=NC2(C#N)CCCCC2)CCCCC1 | – | -0.515%
CC(C)OC(=O)Nc1ccccc1 | inactive | –
CS(=O)(=O)NC(=O)c1cc(Oc2ccc(C(F)(F)F)cc2Cl)ccc1[N+](=O)[O-] | inactive | –
CCCCC(CC)COC(=O)c1c(Br)c(Br)c(Br)c(Br)c1C(=O)OCC(CC)CCCC (stereo not given) | – | 1.72% [at 30.3 µM]
O=[N+]([O-])c1ccccc1 | inactive | –
CN(C)c1ccc(N(C)C)cc1 | – | 0.85%
Cn1c(-c2ccccc2)cc(-c2ccccc2)[n+]1C | inactive | –
CCC(=O)Nc1ccc(Cl)c(Cl)c1 | inactive | –
CC(C)c1ccc(O)cc1 | – | -0.401%

SMILES | Potency | activation
O=C1C(Cl)=C(Cl)C(=O)C(Cl)=C1Cl | inactive | –
C=C(C)C(=O)OCC(CC)CCCC (stereo not given) | inactive | –
Nc1cnn(-c2ccccc2)c(=O)c1Cl | – | -8.09%
CN1CC[C@]23c4c5ccc(O)c4O[C@H]2[C@@H](O)CC[C@H]3[C@H]1C5 | – | 1.32%
Cc1ccc2cc(C)ccc2c1 | – | -1.41%
COS(=O)(=O)c1ccc(C)cc1 | – | 1.44%
COc1ccc(C(O)(c2cncnc2)C2CC2)cc1 (stereo not given) | – | -5.9%
COc1cccc(C=O)c1 | – | -0.677%
CCCCCCCCCCCCBr | – | 0.157%
NC(=O)CN1CCCC1=O | inactive | –
CCC(=O)O[C@H]1CC[C@H]2[C@@H]3CCC4=CC(=O)CC[C@]4(C)[C@H]3CC[C@]12C | inactive | –
c1ccc2c(c1)oc1ccccc12 | inactive | –
O=c1[nH]c2ccccc2c(=O)o1 | inactive | –
COc1ccc(N)cc1 | inactive | –
[P]#[In] | – | -1.17%
CCCCCCCCCl | inactive | –
CNC | inactive | –
Clc1ccc(C(c2ccccc2Cl)C(Cl)(Cl)Cl)cc1 (stereo not given) | inactive | –
O=[N+]([O-])c1ccc(CBr)cc1 | – | -0.487%
Nc1nc(=S)[nH][nH]1 | – | -0.358%
